MLLE-PAM2 inh = inhibitors of PABP1 MLLE–PAM2 peptide binding, primary screen, biochemical, fluorescence polarization, FITC-PAM2, GST-MLLE. Polyadenylate-binding protein 1 (Homo sapiens), P11940. 360,000 tested, 0.36% active. inhibition, % at 20 µM; in the data active = inhibition above about 35%, passing the limit was not always enough
PABP polyA inh = PABP poly(A) RNA binding inhibitors, primary screen, biochemical, fluorescence polarization, uHTS | 290,000 tested, 1% active | inhibition, % at 35 µM | Polyadenylate-binding protein 1 (Homo sapiens), P11940;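 also: calls also rest on retests at 20 µM and on dose response follow-up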
UBC9 SUMO inh = inhibitors of in vitro SUMOylation cascade, primary screen, biochemical, HTRF, uHTS | SUMO-conjugating enzyme UBC9 (Homo sapiens), P63279 | HTRF SUMOylation assay, SAE1/SAE2 + UBC9 | inhibition, % at 35 µM | 290,000 tested, 0.36% active; in the data active = inhibition above about 50%, passing the limit was not always enough; inconclusive = no clear call, values can overlap the other calls
Target sequence (P63279 whole entry, looked up): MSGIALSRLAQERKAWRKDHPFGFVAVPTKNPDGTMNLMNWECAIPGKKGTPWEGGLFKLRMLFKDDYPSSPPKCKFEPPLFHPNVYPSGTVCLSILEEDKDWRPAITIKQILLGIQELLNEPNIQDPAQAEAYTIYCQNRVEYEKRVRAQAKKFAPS
ALR inh = inhibitors of human ALR sulfhydryl oxidase, primary screen, biochemical, H2O2 detection, HRP-luminol luminescence, single point; inhibition, % (no concentration beside the values); purified ALR, DTT oxidation; 290,000 tested, 3.8% active; FAD-linked sulfhydryl oxidase ALR (Homo sapiens), P55789; AID 485317, 2010;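 active = mean replicate inhibition above about 79%, with every replicate also reaching it, limit read from the data; inconclusive = only one of the two criteria met; inactive = mean below limit and not every replicate reaching it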
Target sequence (P55789 whole entry, looked up): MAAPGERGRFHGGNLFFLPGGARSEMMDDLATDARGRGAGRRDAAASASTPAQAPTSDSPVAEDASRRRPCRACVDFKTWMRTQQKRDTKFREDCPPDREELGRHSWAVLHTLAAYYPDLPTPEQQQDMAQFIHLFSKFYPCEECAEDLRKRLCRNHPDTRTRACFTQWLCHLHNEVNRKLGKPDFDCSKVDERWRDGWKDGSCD
Efflux pump mplx = inhibitors of Candida efflux pumps in yeast, primary screen, S. cerevisiae, Nile Red, multiplex. S. cerevisiae Candida pump triplex. inhibition, % at 10 µM. 330,000 tested, 0.44% active. AID 485275, 2010;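 active = plate passing quality check with inhibition over a set limit, or well fluorescence over plate mean plus 4 SD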;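 also: Nile Red retained in pooled yeast measured as flow cytometry median fluorescence; higher means more Nile Red kept so more efflux inhibition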
eIF4H inh = human eIF4H binding inhibitors, primary screen, translation initiation inhibitor project, biochemical, uHTS, fluorescence polarization; 290,000 tested, 0.94% active; eIF4H fluorescence polarization binding assay; inhibition, % at 35 µM; AID 2012, 2009;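 also: calls also rest on retests at 20 µM and on dose response follow-up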
Each line names hits and unclear results; the compound was inactive in the other large screens; ! = not active in a repeat. The list is not random: actives were taken first. Their share in the collection is about 4.7%. Unless noted, no rule for the calls is given here.

S=c1[nH]c(-c2ccccc2)cn1/N=C/c1cccs1	none
CN(C)CC(O)CN1C(=O)N(CN2C(=O)N(CC(O)CN(C)C)C(=O)C2(C)C)C(C)(C)C1=O (stereo not given)	none
O=C(NNC(=S)NC1CCCCC1)c1cccs1	ALR inh inconclusive
O=C(CCN1C(=O)COc2ccccc21)NCc1cccs1	none
CCCCc1ccc(NC(=O)CSc2nc(=O)n(CCN(CC)CC)c3c2CCCC3)cc1	ALR inh 98 (no result: PABP polyA inh, UBC9 SUMO inh, eIF4H inh)
CCOC(=O)Cc1c(C)nc2c(-c3cccc(Br)c3)cnn2c1C	none
CCN(CC)S(=O)(=O)c1ccc(Cl)c(NC(=O)CCCCl)c1	none (no result: ALR inh)
c1ccc(Cn2nnnc2C(c2ccccn2)N2CCN(c3ccccc3)CC2)cc1 (stereo not given)	ALR inh 98
Cc1ccccc1CSCCNS(C)(=O)=O	none
CC1(C(O)(C#CC[N+]2(C)CCCCC2)c2ccccc2)CCCC1 (stereo not given)	PABP polyA inh 70
c1cncc(-c2nc3ccccc3o2)c1	PABP polyA inh 18.6
Oc1[nH]c2ccccc2c1C=Nc1ccc2c(c1)OCCO2	none (no result: ALR inh, Efflux pump mplx)
Cc1cccc(/C=C/C(=O)c2cc(Br)ccc(=O)c2O)c1	ALR inh 98
COCCOC(=O)C1=C(C)NC(=O)NC1c1ccco1 (stereo not given)	PABP polyA inh 27, eIF4H inh 58
COc1ccc(C(=O)O)cc1NC(=S)NC(=O)CSc1ccc(Cl)cc1	MLLE-PAM2 inh 40, ALR inh inconclusive
COc1ccc(N2CCN(Cc3nc4c(c(=O)n(C)c(=O)n4C)n3C(C)C(C)=O)CC2)cc1 (stereo not given)	ALR inh 88.5
O=C(CSc1nnc(Nc2ccccc2F)s1)NCc1ccco1	none (no result: ALR inh, Efflux pump mplx)
O=C(c1ccc2c(c1)N(Cc1ccccc1)CCS2)N1CCOCC1	ALR inh 99
N#CC1c2ccccc2C=CN1C(=O)N(c1ccccc1)c1ccccc1 (stereo not given)	none (no result: PABP polyA inh, UBC9 SUMO inh, ALR inh, Efflux pump mplx, eIF4H inh)
O=[N+]([O-])c1ccc(S(=O)(=O)c2ccccc2)nc1	ALR inh 98.0
CCCC(c1nnnn1CC1CCCO1)N1CCN(c2ccccc2)CC1 (stereo not given)	ALR inh 98
O=C(NNC(=O)c1ccccc1[N+](=O)[O-])c1csc(N2CCOCC2)n1	none (no result: PABP polyA inh, UBC9 SUMO inh, eIF4H inh)
O=C(O)C(CCCCNS(=O)(=O)c1ccc(F)cc1)NS(=O)(=O)c1ccc(F)cc1 (stereo not given)	PABP polyA inh 71!, eIF4H inh 96!
O=C(N/N=C/c1ccc([N+](=O)[O-])o1)c1cc(-c2ccc(-c3ccccc3)cc2)nc2ccccc12	UBC9 SUMO inh 62
CC(C)(C)OC(=O)N1CCN(C(=O)c2[nH]cnc2C(=O)Nc2nccs2)CC1	none (no result: PABP polyA inh, UBC9 SUMO inh, eIF4H inh)
COc1cccc2c1NC(C(=O)O)C1CC=CC21 (stereo not given)	PABP polyA inh active, UBC9 SUMO inh 95, ALR inh 81, eIF4H inh 96
CC(=O)Nc1ccc(SC[C@H](Cc2ccccc2)N2CC[C@@H](C(C)(C)C)CCC2=O)cc1	MLLE-PAM2 inh 42, ALR inh 99 (no result: PABP polyA inh, UBC9 SUMO inh, eIF4H inh)
Cc1oc(-c2ccccc2F)nc1CS(=O)(=O)CC(=O)N1CCN(c2ccccc2)CC1	none
COc1ccc(-n2nnnc2SCC(=O)c2ccc(O)c(O)c2)cc1	none (no result: ALR inh)
S=c1[nH]nc(Nc2cccc3ccccc23)s1	ALR inh 97
Cc1ccc2c(c1)c(C)cc(=O)n2CCC(=O)O	eIF4H inh 88
O=C(CN1CCOc2ccccc21)NCc1ccco1	none
O=C1CC(NC(=O)C(F)(F)F)=NN1c1ccccc1	PABP polyA inh 60, eIF4H inh active
O=C(NNC(=S)Nc1ccc(Br)cc1Cl)c1ccncc1	MLLE-PAM2 inh 47
CN(C)c1ccc(N=Nc2cccc3ccoc23)cc1	ALR inh 86
Cn1c(=S)[nH]c2sc3c(c2c1=O)CCC(C(C)(C)C)C3 (stereo not given)	none
Cc1cnc(NC(=O)c2sc3ccccc3c2Cl)s1	none
COCCNC(=O)CN1CCOc2ccccc21	none (no result: ALR inh)
Cc1nc2cc(NC(=O)NCc3ccco3)ccc2n1C	none
C/C(=N\Nc1cccc2cccnc12)c1ccc[nH]1	ALR inh 96
COc1ccc(CNC(=O)COC(=O)c2cc(C)nc3ccccc23)cc1	none (no result: PABP polyA inh, UBC9 SUMO inh, eIF4H inh)
CCOc1ccc(CSC2=NCCN2)cc1Cl	ALR inh 100.0
COc1ccc(C2=NOC(C)(c3nnc(-c4ccncc4)o3)C2)cc1 (stereo not given)	none (no result: PABP polyA inh, UBC9 SUMO inh, eIF4H inh)
COc1cc(N=C2C(=O)N3c4c(cccc42)C(C)=CC3(C)C)cc(OC)c1	none
COC(=O)c1ccc(N2NC(=O)/C(=C/c3ccc(-c4ccc(Cl)c(C(=O)O)c4)o3)C2=O)cc1	PABP polyA inh 63, eIF4H inh 71 (no result: ALR inh, Efflux pump mplx)
S=c1nc[nH]c2c1ncn2C1CCCO1 (stereo not given)	MLLE-PAM2 inh 40
O=C(Cc1ccc(Cl)cc1)N1CCN(c2ccc(F)cc2)CC1	none
COc1cc2[nH]c(=S)n(Cc3ccco3)c(=O)c2cc1OC	PABP polyA inh 23, eIF4H inh 52
O=C(O)CCCN1C(=O)/C(=C/C=C/c2ccco2)SC1=S	PABP polyA inh 91.6, ALR inh inconclusive, eIF4H inh 97.7
O=C(CCc1ccc(O)c(O)c1)NNC(=S)NCCc1ccccc1	ALR inh 99
Oc1ccc(C2=CSC3=NCCN23)cc1O	ALR inh 99.6
CCOC(=O)/C=C/C(=O)OCC(=O)Nc1ccc(Cl)cc1Cl	ALR inh 96
CCN(Cc1ccccc1)C(=O)CCS(=O)(=O)c1ccc2c(c1)NC(=O)CO2	none
C=CCOc1ccc(C2NC(=O)c3ccccc3O2)cc1OC (stereo not given)	none (no result: PABP polyA inh, UBC9 SUMO inh, ALR inh, Efflux pump mplx, eIF4H inh)
Cc1ccc(-c2ccc(CCC(=O)O)n2-c2ccc(O)cc2)cc1	ALR inh 87
CC(=O)c1ccccc1OCCCCN1CCCCC1	none
CC(C)(C)[C@H]1CCC(=O)N([C@H](CSc2ccccc2)Cc2ccccc2)CC1	none
CC(C)(C)NC(=O)N1c2ccccc2Sc2ccccc21	ALR inh 81.6
